Screening results (PubChem BioAssay)
GPT2 inh: Primary qHTS assay for inhibitors of Glutamate pyruvate transaminase 2 (GPT2) | Alanine aminotransferase 2 (Homo sapiens), Q8TD30 | Recombinant GPT2, coupled pyruvate oxidase/HRP Amplex Red fluorescence | Potency, µM (highest dose often 57.7 µM), without a hit: at the top dose activity change, negative = inhibition, most hits filed as inhibitors | actives 0.25% (n = 100,000) | AID 1671188, 2021; note: % is set by controls: 0 for no effect and ±100 for the full control effect; nearly all actives have a fitted effect of over 60% in size
Target sequence (Q8TD30 whole entry, looked up): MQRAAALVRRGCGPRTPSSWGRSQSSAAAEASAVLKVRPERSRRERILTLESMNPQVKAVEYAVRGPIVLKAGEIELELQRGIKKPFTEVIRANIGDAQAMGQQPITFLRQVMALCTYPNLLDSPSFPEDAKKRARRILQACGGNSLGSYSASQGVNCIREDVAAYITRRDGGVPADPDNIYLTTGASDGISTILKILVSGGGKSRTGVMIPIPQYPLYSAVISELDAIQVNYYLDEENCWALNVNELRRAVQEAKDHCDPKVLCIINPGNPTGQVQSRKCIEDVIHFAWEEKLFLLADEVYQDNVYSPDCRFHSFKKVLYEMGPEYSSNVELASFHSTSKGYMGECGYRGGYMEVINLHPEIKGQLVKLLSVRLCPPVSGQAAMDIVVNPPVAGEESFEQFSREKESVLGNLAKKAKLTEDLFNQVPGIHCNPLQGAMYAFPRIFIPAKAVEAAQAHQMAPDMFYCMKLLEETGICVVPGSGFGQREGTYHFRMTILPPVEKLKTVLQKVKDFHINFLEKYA
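Recombinant GPT2 (10ng/uL) with 250uM a-KG and 2mM L-alanine, 30 min at room temperature, in HEPES pH 7.5 buffer. Pyruvate detected by pyruvate oxidase/HRP/Amplex Red fluorescence after 30 min in the dark; AOA (50uM) as positive control.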
NIH3T3 tox: Cytotoxic Profiling in NIH 3T3 Cell Line of Diverse Libraries Using Quantitative High-Throughput Screening; AID 1345082, 2018; actives 4.3% (n = 94,000); NIH 3T3 viability, CellTiter-Glo ATP luminescence, 48-72 h; Potency, µM (doses to about 96.7 µM), for inactives: top-dose activity change, negative = cytotoxicity, most hits filed as inhibitors; note: % is set by controls: 0 for no effect and ±100 for the full control effect; nearly all actives have a fitted effect of over 55% in size
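Viability of NIH 3T3 cells after 48 or 72 hr compound treatment at 37 °C was assessed by CellTiter-Glo, with luminescence imaged following a 10 min room-temperature step.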
hNpr1 antagonist: Natriuretic polypeptide receptor (hNpr1) antagonism - Primary qHTS. Atrial natriuretic peptide receptor 1 (Homo sapiens), P16066. HEK293 hNpr1 GloSensor cGMP, ANP-stimulated luminescence. Potency, µM (highest dose often 46.3 µM), inactives show at the highest dose activity change, negative = inhibition, most hits filed as inhibitors. actives 1.6% (n = 76,000). AID 1347048, 2019; calls by dose curve; note: % is set by controls: 0 for no effect and ±100 for the full control effect; nearly all actives have a fitted effect of over 60% in size
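HEK293 cells stably expressing human Npr1 and cGMP GloSensor pGS-40F, loaded 2 h with 2% GloSensor reagent, given compound 30 min at room temperature. Luminescence read before and 20 min after 0.1 nM hNppA.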
FLuc inh-1: Firefly luciferase inhibition profiling of diverse chemical library using quantitative high-throughput screening; Luciferin 4-monooxygenase (Photinus pyralis), P08659; purified P. pyralis luciferase, luminescence, biochemical; Potency, µM (series often up to 115 µM), actives largely listed as inhibitors; actives 2.5% (n = 76,000); AID 1347043, 2019; note: % is set by controls: 0 for no effect and ±100 for the full control effect; nearly all actives have a fitted effect of over 65% in size
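Biochemical qHTS: compound (6-point titration) added to 10uM D-luciferin plus 10uM ATP in Tris acetate pH 7.5 buffer with Mg, Tween-20 and BSA, then purified enzyme at 10nM; light output imaged.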
HEK cytotox: Cytotoxic Profiling in HEK 293 Cell Line of Diverse Libraries Using Quantitative High-Throughput Screening | HEK 293 viability, ATP luminescence (CellTiter-Glo), 48-72 h | Potency, µM (doses to about 115 µM), inactives show at the top dose activity change, negative = cytotoxicity, actives largely listed as inhibitors | actives 6.6% (n = 94,000) | AID 1345083, 2018; note: % is set by controls: 0 for no effect and ±100 for the full control effect; nearly all actives have a fitted effect of over 60% in size
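HEK 293 seeded at 250 cells/well receive compound via pintool. After 48 or 72 hr at 37 degree Celsius, 5% CO2 and 95% humidity, CellTiter-Glo is dispensed and luminescence read following 10 min at room temperature.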
FLuc SDR -ATP: Firefly luciferase (FLuc-C-HiBiT) SDR gain of signal screen - without ATP. shares compounds with FLuc inh-1. Purified FLuc-C-HiBiT, Nano-Glo HiBiT luminescence, no ATP. Potency, µM (highest dose often 32.7 µM), without a hit: at the highest dose activation (signal gain), hits mostly activators. actives 7.8% (n = 1,300). AID 1963318, 2024; note: nearly all actives have a fitted effect of over 55% in size
FLuc SDR ATP: Firefly luciferase (FLuc-C-HiBiT) SDR gain of signal screen - plus ATP. shares compounds with FLuc inh-1. purified FLuc-C-HiBiT + ATP, HiBiT complementation luminescence. Potency, µM (highest dose often 32.7 µM), inactives show at the top dose activation (gain of signal), most hits filed as activators. actives 8.7% (n = 1,300). AID 1963319, 2024;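 note: signal reports ligand binding via conformational change of the enzyme rather than luciferase catalysis; % of control where 0% means no effect; nearly all actives have a fitted effect of over 55% in size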
FLuc inh-2: Firefly luciferase (FLuc-C-HiBiT) enzymatic inhibition screen - Functional assay | Potency, µM (series often up to 32.7 µM), inactives show at the top dose activity change, negative = inhibition, usual class: inhibitors | shares compounds with FLuc inh-1 | purified FLuc-C-HiBiT enzyme, luciferin luminescence | actives 42% (n = 1,300); note: % is set by controls: 0 for no effect and ±100 for the full control effect; nearly all actives have a fitted effect of over 70% in size
An asterisk follows results filed as active; [ ] = another dose, or the depositor's remark. An excerpt weighted towards active compounds, which were near 10% of everything screened. Unless noted, calls come from the whole dose curve; as a rule, active = well fitted curve in the direction sought with a large enough effect; inconclusive = small, poorly fitted or top-dose-only effect, or another doubt; inactive = no such curve, though single readings can be large; an effect the other way counts as inactive or inconclusive. Potency is the fitted concentration of half-maximal effect.

How did COc1ccccc1-c1cccc(C(=O)N2CCC[C@H]2C(=O)NCCc2ccc(F)cc2)c1 do in these assays?
GPT2 inh: inactive; NIH3T3 tox: inconclusive; HEK cytotox: inconclusive

What do the screens show for `COc1ccc(-c2cc3c(cn2)CN(C(C)=O)CCN3)cc1`?
FLuc SDR -ATP: 28%[49.3 µM]; FLuc SDR ATP: 18%[49.3 µM]; FLuc inh-2: 13µM*

What do the screens show for `Cn1ccc2c(C(=O)NCc3cccnc3)nc(-c3ccc(N4CCOCC4)cc3)cc21`?
GPT2 inh: 5%[88.5 µM]; NIH3T3 tox: inconclusive; hNpr1 antagonist: -11%[70.6 µM]; FLuc inh-1: 14µM*; HEK cytotox: 112µM*; FLuc SDR -ATP: 15%[49.3 µM]; FLuc SDR ATP: 11%[49.3 µM]; FLuc inh-2: inconclusive

How did CN(Cc1ccccc1)C(=O)C[C@@H]1c2nc(NC(=O)c3c(F)cccc3F)sc2C[C@@H]2[C@](C)(CO)[C@H](O)CC[C@]21C do in these assays?
GPT2 inh: 2%; NIH3T3 tox: inactive; hNpr1 antagonist: 6%; FLuc inh-1: inactive; HEK cytotox: -3%

Results for CNC(=O)c1cc(-c2ccc(O)c(F)c2)cc2c1OCCN2Cc1cccnc1 ?
GPT2 inh: inconclusive; NIH3T3 tox: inconclusive; hNpr1 antagonist: -2%[70.6 µM]; FLuc inh-1: inactive; HEK cytotox: inconclusive

What do the screens show for `CNC(=O)CCn1ncc2cc(OC3CCc4cccc(-c5cccnc5)c43)ccc21` (configuration not stated)?
GPT2 inh: inconclusive; NIH3T3 tox: inconclusive; hNpr1 antagonist: -16%[70.6 µM]; FLuc inh-1: inactive; HEK cytotox: 100µM*

How did O=C1NC2(CCCN(Cc3ccc(F)cc3)C2)COc2ccccc21 (configuration not stated) do in these assays?
GPT2 inh: 1%; NIH3T3 tox: inconclusive; hNpr1 antagonist: 16%; FLuc inh-1: inactive; HEK cytotox: inconclusive

What do the screens show for `O=C(c1ccc(F)cc1)N1CCCN(Cc2ccc3c(c2)OCO3)c2ccccc21`?
GPT2 inh: -21%; NIH3T3 tox: inconclusive; hNpr1 antagonist: -15%; FLuc inh-1: inactive; HEK cytotox: inconclusive

What do the screens show for `COCCOC1CN(C2CCN(S(=O)(=O)c3cccc(F)c3)CC2)C12CCCCC2` (configuration not stated)?
GPT2 inh: inactive; NIH3T3 tox: inconclusive; HEK cytotox: inconclusive

How did O=C(C1CCC(N2Cc3cccn3C2=O)CC1)C1CCN([S+](=O)([O-])c2cccs2)CC1 (configuration not stated) do in these assays?
GPT2 inh: -17%; NIH3T3 tox: -27%; HEK cytotox: -23%

How did Cc1ccc(NC(=O)N2C[C@@H](F)C[C@H]2C(=O)N2CCc3ccccc3C2)c(Cl)c1 do in these assays?
GPT2 inh: inconclusive; NIH3T3 tox: inconclusive; HEK cytotox: -11%

Results for COc1ccc(Cn2c(=O)c(C(=O)NCC3CC3)nc3cccnc32)cc1 ?
GPT2 inh: inactive; NIH3T3 tox: -28%; HEK cytotox: -26%

How did O=C(c1ccc(F)cc1)N1CCC2(CCc3nn(Cc4ccccc4)c(=O)n3CC2)CC1 do in these assays?
GPT2 inh: inactive; NIH3T3 tox: inconclusive; HEK cytotox: inconclusive

How did CC1Oc2ccc(NC(=O)Nc3ccccc3)cc2CN(Cc2ccccc2)C1=O (configuration not stated) do in these assays?
GPT2 inh: 3%; NIH3T3 tox: 35µM*; hNpr1 antagonist: inconclusive; FLuc inh-1: inconclusive; HEK cytotox: 45µM*

How did COc1cccc([S+](=O)([O-])N2CCN(CCCn3nc4n(c3=O)CCCC4)CC2)c1 do in these assays?
NIH3T3 tox: -21%; HEK cytotox: 2%

How did COc1ccc(-c2cc(N3CCCC(NC(=O)c4ccc5ncccc5c4)C3)n[nH]2)cc1 (configuration not stated) do in these assays?
GPT2 inh: -22%; NIH3T3 tox: inconclusive; hNpr1 antagonist: -22%; FLuc inh-1: 3.2µM*; HEK cytotox: inconclusive; FLuc SDR -ATP: 11%; FLuc SDR ATP: 6%; FLuc inh-2: 3.9µM*

Results for Cc1nn(-c2ccc(C(C)C)cc2)c(C)c1[C@@H]1C=C[C@@H](NC(=O)NC(C)C)C1 ?
GPT2 inh: -14%[88.5 µM]; NIH3T3 tox: 28µM*; hNpr1 antagonist: 32µM*; FLuc inh-1: 3.5µM*; HEK cytotox: 22µM*; FLuc SDR -ATP: 16%[49.3 µM]; FLuc SDR ATP: 20%[49.3 µM]; FLuc inh-2: inconclusive

Results for O=C(Nc1ccccc1)c1nc2c(o1)CCN(Cc1cccnc1)CC2 ?
GPT2 inh: -10%[88.5 µM]; NIH3T3 tox: inconclusive; hNpr1 antagonist: 18µM*; FLuc inh-1: 0.35µM*; HEK cytotox: 79µM*; FLuc SDR -ATP: inconclusive; FLuc SDR ATP: inconclusive; FLuc inh-2: 5.7µM*

Results for Cc1ccc(NC(=O)c2ccc3snnc3c2)cc1C ?
FLuc SDR -ATP: 18%; FLuc SDR ATP: inconclusive; FLuc inh-2: inconclusive

Results for c1ccc(-c2noc(-c3nc(C4CC4)no3)n2)cc1 ?
GPT2 inh: inactive; NIH3T3 tox: -6%; hNpr1 antagonist: inconclusive; FLuc inh-1: 2.5µM*; HEK cytotox: inconclusive; FLuc SDR -ATP: 17%; FLuc SDR ATP: 19%; FLuc inh-2: inconclusive

Results for COc1cc(CNCc2nnn3c2CN(Cc2ccccc2C#N)C(=O)CC3)cc(OC)c1 ?
GPT2 inh: -3%; NIH3T3 tox: 1%; hNpr1 antagonist: 0%; FLuc inh-1: inactive; HEK cytotox: inconclusive

Results for CCCOc1cccc(C(=O)Nc2ccc(-c3nc4ccccc4s3)c(Cl)c2)c1 ?
FLuc SDR -ATP: 9%; FLuc SDR ATP: 9%; FLuc inh-2: inconclusive

Results for Cc1ccc(CNC(=O)Nc2cccc(-c3ccc(N4CCOCC4)nn3)c2)cc1 ?
GPT2 inh: inactive; NIH3T3 tox: inconclusive; hNpr1 antagonist: -25%; FLuc inh-1: 1.3µM*; HEK cytotox: inconclusive; FLuc SDR -ATP: inconclusive; FLuc SDR ATP: inconclusive; FLuc inh-2: 2.8µM*

What do the screens show for `CN(C)c1ccc(-c2nnc([C@H]3CCN(Cc4ccccn4)C3)o2)cc1`?
GPT2 inh: -7%[88.5 µM]; NIH3T3 tox: -28%[174 µM]; hNpr1 antagonist: 2%[70.6 µM]; FLuc inh-1: inconclusive; HEK cytotox: inconclusive
